# Laboratory results as given in ChEMBL document CHEMBL3988442, “University of Dundee, Small-Polar-MMV Screening Library” (2021).
# Entries with a potency or affinity are not part of this list.
# Biological target: Protein translocase subunit SecA (Escherichia coli (strain K12)) (UniProt P10408)
# Assay: Assay to Identify E. coli SecA ATPase Inhibitors
# Type: functional
# Set-up: scale not given: direction of the effect not stated beside the values
# Conditions: 30 µM
# Chain of Protein translocase subunit SecA (Escherichia coli (strain K12)) (P10408 whole entry): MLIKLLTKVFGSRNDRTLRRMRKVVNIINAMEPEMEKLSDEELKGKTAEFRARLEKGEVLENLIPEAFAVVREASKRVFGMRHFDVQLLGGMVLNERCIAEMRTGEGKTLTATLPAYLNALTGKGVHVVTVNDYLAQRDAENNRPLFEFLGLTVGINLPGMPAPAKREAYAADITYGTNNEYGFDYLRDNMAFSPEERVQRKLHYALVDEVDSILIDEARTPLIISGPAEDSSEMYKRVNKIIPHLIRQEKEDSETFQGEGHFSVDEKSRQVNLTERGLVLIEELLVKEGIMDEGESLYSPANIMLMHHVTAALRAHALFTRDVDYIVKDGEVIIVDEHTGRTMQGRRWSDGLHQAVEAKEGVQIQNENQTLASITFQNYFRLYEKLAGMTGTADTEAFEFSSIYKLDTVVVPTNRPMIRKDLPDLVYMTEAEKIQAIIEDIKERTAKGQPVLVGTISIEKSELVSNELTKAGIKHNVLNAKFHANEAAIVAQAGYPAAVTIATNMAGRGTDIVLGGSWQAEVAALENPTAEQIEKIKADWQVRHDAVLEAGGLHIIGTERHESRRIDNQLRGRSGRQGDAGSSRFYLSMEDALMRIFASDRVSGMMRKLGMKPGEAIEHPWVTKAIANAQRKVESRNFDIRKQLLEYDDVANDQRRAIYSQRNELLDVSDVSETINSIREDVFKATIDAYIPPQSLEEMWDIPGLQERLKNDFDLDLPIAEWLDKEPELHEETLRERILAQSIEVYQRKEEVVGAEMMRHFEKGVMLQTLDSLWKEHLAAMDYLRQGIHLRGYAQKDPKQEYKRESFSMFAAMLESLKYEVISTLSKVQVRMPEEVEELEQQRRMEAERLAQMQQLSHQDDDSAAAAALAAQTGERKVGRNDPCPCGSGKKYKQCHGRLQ
row,SMILES,Percent Effect [%]
1,CC(C)c1nc(C2CCCN2CC(=O)Nc2ccc(Cl)cn2)no1 (centres undefined),-10.5
2,CCN(CC1CCOC1)C(=O)Nc1ccc(-n2cncn2)nc1 (centres undefined),-3.32
3,O=C(NCc1nn(-c2ccccc2)c2c1CCC2)NC1CC1,-4.01
4,CC1CN(CC2CCCCC2)CCN1c1ccc2nncn2n1 (centres undefined),3.17
5,O=C1C(NCc2nnc3n2CCCC3)CCCN1c1cccc(F)c1 (centres undefined),0.699
6,O=C(Cc1cccnc1)N1CCC(OCc2ccccc2)CC1,-7.08
7,CCn1ccnc1CN1CCC(N(C)Cc2ncc(C)o2)C1 (centres undefined),-0.494
8,NC(=O)c1cc(C2CCCN(CCCOc3ccccc3)C2)n[nH]1 (centres undefined),1.07
9,CC(NC(=O)N(C)CCCOc1ccc(F)cc1)c1nncn1C (centres undefined),-2.67
10,CN(Cc1noc(C2CC2)n1)C1CCN(Cc2nnc(C3CC3)o2)C1 (centres undefined),4.16
11,CN(Cc1ccc(F)cc1)[C@@H]1CN(C(=O)c2cccs2)C[C@H]1O,-4.06
12,CCn1ncc(Br)c1CN(C)S(=O)(=O)c1ccc(C)cc1,0.567
13,Cc1cccc(C(=O)N2CCCCC2c2ccc(CN(C)C)cc2)n1 (centres undefined),-1.58
14,Cc1cccc(CN2CCc3nnc(CN4CCCC4=O)n3CC2)n1,-3.64
15,CC(C)c1nccn1-c1cccc(C2CCCN(C3CCCC3)C2)n1 (centres undefined),-2.48
16,Cc1ccc2cc(C(=O)NCCn3nc4ccccn4c3=O)[nH]c2c1,-1.72
17,Cc1csc(Nc2nccnc2C2CCCN2C(=O)C(C)C)n1 (centres undefined),1.4
18,CC(C)(C)c1cn2nc(N3CCCC3Cn3cncn3)sc2n1 (centres undefined),0.788
19,CCNC(=O)c1ccc(CNCc2c(C)nn(C)c2N(C)C)cc1,-4.63
20,CN(C)c1cc(C(=O)N2CCN(S(C)(=O)=O)CC2)ccn1,-7.92

row,SMILES,Percent Effect [%]
1,Cn1ccnc1CN1CCN(Cc2noc(-c3ccccc3)n2)CC1,-3.61
2,COCC(C)N(C)C(=O)c1nc(S(C)(=O)=O)n2ccccc12 (centres undefined),-8.81
3,CS(=O)(=O)NCC1CCCN(C(=O)COc2ccc(F)cc2)C1 (centres undefined),-1.75
4,CCN(Cc1cccc2c1OCO2)C(=O)C(C)c1cccnc1 (centres undefined),-0.831
5,Cc1nc(CN2CCC(N(C)Cc3noc(C4CC4)n3)C2)oc1C (centres undefined),0.865
6,COC(=O)CC(c1cnn(C)c1)c1oc(C)cc(=O)c1O (centres undefined),-7.67
7,Cc1cnn(CC2CCCN2C(=O)c2ccc(OC(C)C)nc2)c1 (centres undefined),-0.574
8,CN1[C@H](CN2CCCC2)C[C@@H]2CN(C(=O)Cc3cccs3)CC[C@@H]21,-2.98
9,CC(C)CN1CCC2(CCN(C(=O)c3ccc(F)cc3)CC2)C1=O,-1.91
10,CC(=O)N1N=C(c2ccccc2)OC1C(=O)NCCC1=CCCCC1 (centres undefined),1.88
11,CCC1CN(C(=O)c2ccc(Cl)cc2O)CCN1C(C)C (centres undefined),-4.41
12,Cn1cc(-c2nc(CN3CCc4c(ncn4C4CC4)C3)cs2)cn1,0.667
13,O=C(NCCn1nc2ccccn2c1=O)c1cccc2[nH]ncc12,-1.51
14,COc1ncccc1CNC(=O)NCCNC(=O)c1ccco1,-2.62
15,Cc1cnn(CCNCc2nnc(C3CC3)o2)c1,2.37
16,COc1ccc(S(N)(=O)=O)cc1C(=O)N(C)Cc1cc(C)on1,1.97
17,O=S(=O)(CCCN1CCCC1Cn1cncn1)c1ccccc1 (centres undefined),1.87
18,O=C(NCC(=O)N1CCc2ccccc2C1)c1ccoc1,-0.143
19,CC(=O)N1[C@H](CN(C)C)C[C@@H]2CN(C(=O)c3cccc(F)c3)CC[C@@H]21,-6.12
